Assay results: PubChem BioAssay (EPA / NIEHS)
Some compounds were tested as several samples or in several runs, with calls that do not always agree. Active and inactive are the calls of the source. How the source made its calls: active means hit-call score of the fitted dose curve at least 0.9, where 1 is the maximum; inactive means score below 0.9.

What was measured:
[1] = ATG_E_Box_CIS: Attagene CIS-FACTORIAL HepG2 Assay for human Enhancer Box (E-box) (AID 2282936); conditions: HepG2 E-box cis-reporter transcription, actives raise or lower the signal
Summary of the method: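 Transiently transfected HepG2, endogenous TF-driven reporters, 24 h dosing. Readout: RT-PCR plus capillary electrophoresis of fluorescent reporter fragments. Gain or loss of signal fitted bidirectionally against DMSO baseline.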

[2] = ATG_M_61_CIS: Attagene CIS-FACTORIAL HepG2 Assay for M61 Transcription Factor (Internal Marker) (AID 2282937); conditions: HepG2 Attagene CIS-FACTORIAL M61 internal marker reporter; actives raise or lower the signal
Summary of the method: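 Using transiently transfected HepG2 liver cells, reporter transcript levels were assessed 24 h post-dosing by RT-PCR and capillary electrophoresis. Changes in either direction were fitted relative to DMSO controls.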

[3] = ATG_EGR_CIS: Attagene CIS-FACTORIAL HepG2 Assay for human Early Growth Response 1 (EGR1) (AID 2282938); conditions: HepG2 Attagene CIS-FACTORIAL EGR reporter mRNA; actives raise or lower the signal
Summary of the method: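 Fluorescent capillary-electrophoresis signal of reporter cDNA fragments serves as read-out. HepG2 cells bear transiently transfected cis-promoter reporter units and are exposed 24 h; gain- or loss-of-signal is fitted against DMSO.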

[4] = ATG_M_19_CIS: Attagene CIS-FACTORIAL HepG2 Assay for M19 Transcription Factor (Internal Marker) (AID 2282939); conditions: HepG2 Attagene CIS-FACTORIAL M19 internal marker reporter; actives raise or lower the signal
Summary of the method: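 Signals come from fluorescence of labelled reporter-specific PCR fragments resolved by capillary electrophoresis, following 24 h treatment of HepG2 cells transfected with cis-promoter reporter units; activity was fitted in both directions relative to DMSO.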

[5] = ATG_Ets_CIS: Attagene CIS-FACTORIAL HepG2 Assay for human Erythroblast Transformation Specific (ETS) (AID 2282941); conditions: HepG2 ETS cis-reporter transcription, actives raise or lower the signal
Summary of the method: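 Cis-regulated reporter mRNA induction in HepG2 (transient transfection), 24 h exposure, RT-PCR plus capillary electrophoresis detection; DMSO serves as negative control and baseline.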

[6] = target: Hepatocyte nuclear factor 3-beta (Homo sapiens) (UniProt Q9Y261); assay: ATG_FoxA2_CIS: Attagene CIS-FACTORIAL HepG2 Assay for human Forkhead box A2 (FOXA2) (AID 2282942); conditions: HepG2 cis-reporter transcription factor activity, 24 h; actives raise or lower the signal
Sequence of Hepatocyte nuclear factor 3-beta (Homo sapiens) (Q9Y261 whole entry, looked up, the tested form may be a part): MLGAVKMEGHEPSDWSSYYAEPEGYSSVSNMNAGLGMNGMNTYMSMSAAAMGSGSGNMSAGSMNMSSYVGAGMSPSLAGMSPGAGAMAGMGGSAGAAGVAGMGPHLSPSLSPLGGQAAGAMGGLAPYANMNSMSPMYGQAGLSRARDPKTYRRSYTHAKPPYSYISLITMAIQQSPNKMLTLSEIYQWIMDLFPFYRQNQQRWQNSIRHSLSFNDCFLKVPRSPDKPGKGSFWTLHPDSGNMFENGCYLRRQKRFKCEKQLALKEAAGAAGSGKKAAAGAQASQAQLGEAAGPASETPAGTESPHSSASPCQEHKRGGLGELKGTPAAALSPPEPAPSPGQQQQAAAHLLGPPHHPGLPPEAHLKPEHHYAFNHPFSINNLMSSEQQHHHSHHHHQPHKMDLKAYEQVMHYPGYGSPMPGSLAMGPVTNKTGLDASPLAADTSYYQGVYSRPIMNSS
Summary of the method: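 Fluorescence signal of reporter cDNA fragments, separated by capillary electrophoresis, reflects endogenous transcription factor activity in transfected HepG2 after 24 h. Both increases and decreases fitted against DMSO.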

[7] = ATG_GATA_CIS: Attagene CIS-FACTORIAL HepG2 Assay for human GATA Binding Protein (AID 2282944); conditions: HepG2 GATA cis-element reporter, Attagene multiplex mRNA; actives raise or lower the signal
Summary of the method: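 After transfecting HepG2 cells with multiple cis-regulated reporter units, chemicals are dosed for 24 h; isolated RNA undergoes RT-PCR and fluorescent labeling before capillary electrophoresis, with activity expressed against DMSO.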

[8] = ATG_GLI_CIS: Attagene CIS-FACTORIAL HepG2 Assay for human Zinc Finger Protein GLI1 (AID 2282945); conditions: HepG2, Attagene cis-factorial reporter mRNA, GLI element; actives raise or lower the signal
Summary of the method: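 Transiently transfected HepG2 cells report endogenous transcription factor activity via cis-element-driven reporter units. After 24 h compound exposure, reporter mRNA was measured by RT-PCR with capillary electrophoresis; bidirectional fitting against DMSO baseline.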

[9] = ATG_FoxO_CIS: Attagene CIS-FACTORIAL HepG2 Assay for human Forkhead box O (FoxO) (AID 2282943); conditions: HepG2 Attagene cis-reporter, FoxO element, mRNA; actives raise or lower the signal
Summary of the method: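 Transfected HepG2 reporter cells exposed to test chemical for 24 h; reporter RNA measured by reverse transcription, PCR and fluorescent capillary electrophoresis; curves fitted for increases and decreases against DMSO.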

[10] = ATG_ERE_CIS: Attagene CIS-FACTORIAL HepG2 Assay for Estrogen Response Element (ERE) (AID 2282940); conditions: HepG2 ERE cis-reporter, Attagene RNA transcript; actives raise or lower the signal
Summary of the method: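 Fluorescence of capillary-separated, FAM-labelled reporter cDNA fragments indicates reporter mRNA levels in HepG2 cells exposed to chemicals for 24 h. Transient transfection with cis-regulated units; data fitted in both directions against DMSO.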

Row | SMILES | outcome [1] | outcome [2] | outcome [3] | outcome [4] | outcome [5] | outcome [6] | outcome [7] | outcome [8] | outcome [9] | AC50 [3] | AC50 [10] | AC50 [6] | AC50 [9] | outcome [10] | AC50 [7] | AC50 [1] | AC50 [8]
1 | Cc1ccn2nc(S(=O)(=O)Nc3c(F)cccc3F)nc2n1 | inactive | inactive | inactive | inactive | inactive | inactive | inactive | inactive | – | – | – | – | – | – | – | – | –
2 | CCNc1nc(Cl)nc(NC(C)(C)C#N)n1 | inactive | inactive | inactive | inactive | inactive | inactive | inactive | inactive | inactive | – | – | – | – | – | – | – | –
3 | CNC(=O)ON=C(C)SC | inactive | inactive | inactive | inactive | inactive | inactive | inactive | inactive | inactive | – | – | – | – | – | – | – | –
4 | Cc1cc(C2CC2)nc(Nc2ccccc2)n1 | inactive | – | – | inactive | inactive | – | inactive | inactive | – | 50 µM (active) | 12.8 µM (active) | 33 µM (active) | 50 µM (active) | – | – | – | –
5 | CCCCN(CC)c1c([N+](=O)[O-])cc(C(F)(F)F)cc1[N+](=O)[O-] | inactive | inactive | inactive | inactive | inactive | inactive | inactive | inactive | – | – | – | – | – | – | – | – | –
6 | CCCCOC(=O)c1ccccc1C(=O)O | inactive | inactive | inactive | inactive | inactive | – | inactive | inactive | – | – | – | 81.4 µM (active) | – | – | – | – | –
7 | CC(C)=CC1C(C(=O)OCN2C(=O)C3=C(CCCC3)C2=O)C1(C)C (configuration not stated) | inactive | inactive | – | inactive | inactive | inactive | inactive | inactive | – | 62.1 µM (active) | – | – | – | – | – | – | –
8 | CCCOc1nn(C(=O)NS(=O)(=O)c2ccccc2C(=O)OC)c(=O)n1C | inactive | inactive | inactive | inactive | inactive | inactive | inactive | inactive | – | – | – | – | – | – | – | – | –
9 | CCOP(=O)(OCC)Oc1cc(C)nc(C(C)C)n1 | inactive | inactive | inactive | inactive | inactive | inactive | inactive | inactive | – | – | – | – | – | – | – | – | –
10 | CC(Oc1cccc(Cl)c1)C(=O)O (configuration not stated) | inactive | inactive | inactive | inactive | inactive | inactive | inactive | inactive | – | – | – | – | – | – | – | – | –
11 | Nc1c(Cl)cc([N+](=O)[O-])cc1Cl | inactive | inactive | inactive | inactive | inactive | – | inactive | inactive | – | – | 28.2 µM (active) | 76.1 µM (active) | – | – | – | – | –
12 | CCOC(=O)CC(SP(=O)(OC)OC)C(=O)OCC (configuration not stated) | inactive | inactive | inactive | inactive | inactive | inactive | inactive | inactive | inactive | – | – | – | – | – | – | – | –
13 | COP(=O)(OC)OC(Br)C(Cl)(Cl)Br (configuration not stated) | inactive | inactive | inactive | inactive | inactive | inactive | inactive | inactive | inactive | – | – | – | – | inactive | – | – | –
14 | CSc1nc(NC(C)C)nc(NC(C)C)n1 | inactive | – | inactive | inactive | inactive | inactive | inactive | inactive | – | – | – | – | – | inactive | – | – | –
15 | CC(C)[C@H](C(=O)O[C@H](C#N)c1cccc(Oc2ccccc2)c1)c1ccc(Cl)cc1 | inactive | inactive | inactive | inactive | inactive | inactive | inactive | inactive | inactive | – | – | – | – | – | – | – | –
16 | COP(=O)(OC)C(O)C(Cl)(Cl)Cl (configuration not stated) | inactive | inactive | – | inactive | inactive | inactive | inactive | inactive | inactive | 67.3 µM (active) | – | – | – | – | – | – | –
17 | CC(C)N(C(=O)SCC(Cl)=C(Cl)Cl)C(C)C | inactive | inactive | inactive | inactive | inactive | inactive | inactive | inactive | – | – | – | – | – | – | – | – | –

Row | SMILES | outcome [1] | outcome [2] | outcome [3] | outcome [4] | outcome [5] | outcome [6] | outcome [7] | outcome [8] | outcome [9] | AC50 [3] | AC50 [10] | AC50 [6] | AC50 [9] | outcome [10] | AC50 [7] | AC50 [1] | AC50 [8]
18 | C=C(C)[C@H]1Cc2c(ccc3c2O[C@@H]2COc4cc(OC)c(OC)cc4[C@@H]2C3=O)O1 | inactive | inactive | inactive | inactive | inactive | inactive | – | inactive | inactive | – | – | – | – | – | 1.21 µM (active) | – | –
19 | Cc1nn(-c2cc(NS(C)(=O)=O)c(Cl)cc2Cl)c(=O)n1C(F)F | inactive | inactive | inactive | inactive | inactive | inactive | inactive | inactive | inactive | – | – | – | – | – | – | – | –
20 | CCCCSP(=O)(SCCCC)SCCCC | – | inactive | inactive | inactive | inactive | inactive | – | – | inactive | – | – | – | – | – | 81.2 µM (active) | 56.5 µM (active) | 79.8 µM (active)
21 | CCC(=O)Nc1ccc(Cl)c(Cl)c1 | inactive | inactive | inactive | inactive | inactive | inactive | inactive | inactive | inactive | – | – | – | – | – | – | – | –
22 | COc1cc(OC)nc(Sc2cccc(Cl)c2C(=O)O)n1 | inactive | inactive | inactive | inactive | inactive | inactive | inactive | inactive | inactive | – | – | – | – | – | – | – | –
23 | COP(=O)(OC)SCn1c(=O)oc2cc(Cl)cnc21 | inactive | inactive | inactive | inactive | inactive | inactive | inactive | inactive | – | – | – | – | – | inactive | – | – | –
24 | CC1(C(=O)Nc2ccc(O)c(Cl)c2Cl)CCCCC1 | inactive | inactive | – | inactive | inactive | inactive | inactive | inactive | inactive | 32.2 µM (active) | – | – | – | – | – | – | –
25 | CCc1cccc(CC)c1N(COC)C(=O)CCl | inactive | – | inactive | inactive | inactive | inactive | inactive | inactive | – | – | – | – | – | inactive | – | – | –
26 | CCOP(=S)(OCC)Oc1ccc2c(C)c(Cl)c(=O)oc2c1 | inactive | inactive | inactive | inactive | inactive | inactive | inactive | inactive | inactive | – | – | – | – | – | – | – | –
27 | CCCOCC(=Nc1ccc(Cl)cc1C(F)(F)F)n1ccnc1 | inactive | inactive | inactive | inactive | inactive | inactive | inactive | inactive | – | – | – | – | – | – | – | – | –
28 | O=C(O)c1cc(Oc2ccc(C(F)(F)F)cc2Cl)ccc1[N+](=O)[O-] | inactive | inactive | inactive | inactive | inactive | inactive | inactive | inactive | – | – | – | – | – | – | – | – | –
29 | FC(F)C(F)(F)OCC(Cn1cncn1)c1ccc(Cl)cc1Cl (configuration not stated) | inactive | inactive | – | inactive | inactive | – | inactive | inactive | inactive | 50 µM (active) | – | 50 µM (active) | – | – | – | – | –
30 | CCCSP(=O)(OCC)Oc1ccc(Br)cc1Cl (configuration not stated) | inactive | inactive | inactive | inactive | inactive | inactive | inactive | inactive | inactive | – | – | – | – | – | – | – | –
31 | CC[C@H](C)[C@H]1O[C@]2(C=C[C@@H]1C)C[C@@H]1C[C@@H](C/C=C(\C)[C@@H](O[C@H]3C[C@H](OC)[C@@H](O[C@H]4C[C@H](OC)[C@@H](NC)[C@H](C)O4)[C@H](C)O3)[C@@H](C)/C=C/C=C3\CO[C@@H]4[C@H](O)C(C)=C[C@@H](C(=O)O1)[C@]34O)O2 | inactive | inactive | inactive | inactive | inactive | inactive | inactive | inactive | inactive | – | – | – | – | inactive | – | – | –
32 | N#CSCSC#N | inactive | inactive | inactive | inactive | inactive | inactive | inactive | inactive | – | – | – | – | – | – | – | – | –
33 | O=[N+]([O-])c1cc(C(F)(F)F)c(Cl)c([N+](=O)[O-])c1Nc1ncc(C(F)(F)F)cc1Cl | inactive | – | inactive | inactive | inactive | inactive | inactive | inactive | – | – | – | 20 µM (active) | – | inactive | – | 15.2 µM (active) | –
